Article PMC7862700, “An all-to-all approach to the identification of sequence-specific readers for epigenetic DNA modifications on cytosine”

What was measured:
Assay in all cases: DAPPL (digital affinity profiling via proximity ligation, sequencing); 10 mM Tris-HCl pH 7.5, 50 mM NaCl, 1 mM DTT, 4% glycerol, room temperature, 30 min; GST-TFs on glutathione beads, 16-mer random dsDNA library, 0.1% formaldehyde crosslink after washing; high values mean tight binding
[1] = target: T1, FEV (Homo sapiens, UniProt Q99581 1-238); conditions: protein: recombinant; tags: N-terminal GST; dsDNA, one strand shown
T1 sequence: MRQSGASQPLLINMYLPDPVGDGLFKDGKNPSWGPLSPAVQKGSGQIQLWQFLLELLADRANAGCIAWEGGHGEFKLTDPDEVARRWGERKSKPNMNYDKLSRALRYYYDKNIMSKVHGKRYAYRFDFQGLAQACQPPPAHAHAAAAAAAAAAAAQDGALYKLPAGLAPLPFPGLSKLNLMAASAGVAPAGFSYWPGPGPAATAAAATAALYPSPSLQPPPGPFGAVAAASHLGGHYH
In short: (§1)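 Human transcription factors were made in yeast as GST fusions, captured on glutathione beads and barcoded with DNA. With a tag-only sample included, the pool was incubated with 200 nmole of a random double-stranded 16-mer DNA library in Tris/NaCl/DTT/glycerol buffer at room temperature for 30 min, then crosslinked with 0.1% formaldehyde after washing, ligated by proximity, amplified and sequenced. For binding signal, each hexamer's read frequency for a factor is divided by its frequency for the tag-only sample.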

[2] = target: ETV5 (Homo sapiens, UniProt P41161 1-510); conditions: protein: recombinant; tags: N-terminal GST; dsDNA, one strand shown
In short: as §1

[3] = target: HSF1 (Homo sapiens, UniProt Q00613 1-529); conditions: protein: recombinant; tags: N-terminal GST; chain copies: 3; dsDNA, one strand shown
In short: as §1

[4] = target: T2, SPIC (Homo sapiens, UniProt Q8N5J4 1-248); conditions: protein: recombinant; tags: N-terminal GST; dsDNA, one strand shown
T2 sequence: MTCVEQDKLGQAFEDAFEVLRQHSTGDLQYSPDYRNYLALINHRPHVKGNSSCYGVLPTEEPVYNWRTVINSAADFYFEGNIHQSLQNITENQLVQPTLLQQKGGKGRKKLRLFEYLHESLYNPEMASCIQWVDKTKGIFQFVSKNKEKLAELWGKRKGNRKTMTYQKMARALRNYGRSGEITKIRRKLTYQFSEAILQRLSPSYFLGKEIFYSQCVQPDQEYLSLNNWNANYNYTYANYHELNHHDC
In short: as §1

[5] = target: ELF4 (Homo sapiens, UniProt Q99607 1-663); conditions: protein: recombinant; tags: N-terminal GST; dsDNA, one strand shown
In short: as §1

[6] = target: T3, ELK4 (Homo sapiens, UniProt P28324-2 1-405); conditions: protein: recombinant; tags: N-terminal GST; dsDNA, one strand shown
T3 sequence: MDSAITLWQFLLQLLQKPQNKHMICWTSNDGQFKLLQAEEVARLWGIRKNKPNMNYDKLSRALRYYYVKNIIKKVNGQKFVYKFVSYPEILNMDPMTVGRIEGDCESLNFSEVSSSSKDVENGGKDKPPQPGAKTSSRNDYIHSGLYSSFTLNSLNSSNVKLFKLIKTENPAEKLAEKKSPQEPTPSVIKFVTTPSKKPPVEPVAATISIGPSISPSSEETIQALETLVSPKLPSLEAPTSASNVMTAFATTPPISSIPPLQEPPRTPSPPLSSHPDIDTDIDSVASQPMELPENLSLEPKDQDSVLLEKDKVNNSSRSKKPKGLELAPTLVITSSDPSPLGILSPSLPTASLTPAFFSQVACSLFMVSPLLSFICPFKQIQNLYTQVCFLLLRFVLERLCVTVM
In short: as §1

[7] = target: T4, ETV2 (Homo sapiens, UniProt O00321 1-342); conditions: protein: recombinant; tags: N-terminal GST; dsDNA, one strand shown
T4 sequence: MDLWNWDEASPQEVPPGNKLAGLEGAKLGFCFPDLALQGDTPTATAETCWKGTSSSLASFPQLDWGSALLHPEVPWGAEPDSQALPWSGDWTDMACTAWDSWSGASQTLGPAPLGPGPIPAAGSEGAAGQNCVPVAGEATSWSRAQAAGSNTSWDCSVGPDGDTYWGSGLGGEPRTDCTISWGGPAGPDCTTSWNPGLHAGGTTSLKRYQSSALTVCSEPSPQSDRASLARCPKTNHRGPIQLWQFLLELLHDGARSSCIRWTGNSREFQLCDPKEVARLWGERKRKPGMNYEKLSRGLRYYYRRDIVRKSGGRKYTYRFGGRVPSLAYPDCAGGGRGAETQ
In short: as §1

[8] = target: T5, ELF3 (Homo sapiens, UniProt P78545 1-371); conditions: protein: recombinant; tags: N-terminal GST; dsDNA, one strand shown
T5 sequence: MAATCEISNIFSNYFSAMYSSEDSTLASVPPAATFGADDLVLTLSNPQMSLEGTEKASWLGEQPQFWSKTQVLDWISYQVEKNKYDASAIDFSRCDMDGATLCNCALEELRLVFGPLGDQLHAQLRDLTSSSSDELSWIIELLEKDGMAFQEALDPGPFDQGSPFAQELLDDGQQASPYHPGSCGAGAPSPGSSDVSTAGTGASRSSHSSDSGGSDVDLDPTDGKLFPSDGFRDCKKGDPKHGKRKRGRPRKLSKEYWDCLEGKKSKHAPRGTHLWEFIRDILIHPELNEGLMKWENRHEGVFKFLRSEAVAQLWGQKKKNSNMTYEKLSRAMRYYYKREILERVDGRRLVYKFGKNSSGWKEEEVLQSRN
In short: as §1

[9] = target: CRX (Homo sapiens, UniProt O43186 1-299); conditions: protein: recombinant; tags: N-terminal GST; dsDNA, one strand shown
In short: as §1

[10] = target: ETV1 (Homo sapiens, UniProt P50549 1-477); conditions: protein: recombinant; tags: N-terminal GST; dsDNA, one strand shown
In short: as §1

[11] = target: T6, ERF (Homo sapiens, UniProt P50548 1-548); conditions: protein: recombinant; tags: N-terminal GST; dsDNA, one strand shown
T6 sequence: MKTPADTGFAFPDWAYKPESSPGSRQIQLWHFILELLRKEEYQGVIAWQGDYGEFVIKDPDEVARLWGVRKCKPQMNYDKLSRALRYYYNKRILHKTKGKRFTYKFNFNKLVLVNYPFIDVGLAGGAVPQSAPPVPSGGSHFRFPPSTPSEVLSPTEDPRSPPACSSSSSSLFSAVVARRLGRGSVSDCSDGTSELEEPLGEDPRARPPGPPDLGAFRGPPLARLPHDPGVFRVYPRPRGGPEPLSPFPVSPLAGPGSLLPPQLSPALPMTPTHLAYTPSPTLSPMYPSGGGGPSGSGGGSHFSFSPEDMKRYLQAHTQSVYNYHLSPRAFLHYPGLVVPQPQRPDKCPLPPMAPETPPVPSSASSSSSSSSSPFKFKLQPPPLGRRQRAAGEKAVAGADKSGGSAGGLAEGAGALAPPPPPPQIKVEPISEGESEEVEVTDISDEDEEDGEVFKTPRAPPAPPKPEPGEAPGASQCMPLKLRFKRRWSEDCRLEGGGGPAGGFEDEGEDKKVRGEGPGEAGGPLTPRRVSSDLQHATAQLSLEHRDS
In short: as §1

[12] = target: T7, ETV3L (Homo sapiens, UniProt Q6ZN32 1-361); conditions: protein: recombinant; tags: N-terminal GST; dsDNA, one strand shown
T7 sequence: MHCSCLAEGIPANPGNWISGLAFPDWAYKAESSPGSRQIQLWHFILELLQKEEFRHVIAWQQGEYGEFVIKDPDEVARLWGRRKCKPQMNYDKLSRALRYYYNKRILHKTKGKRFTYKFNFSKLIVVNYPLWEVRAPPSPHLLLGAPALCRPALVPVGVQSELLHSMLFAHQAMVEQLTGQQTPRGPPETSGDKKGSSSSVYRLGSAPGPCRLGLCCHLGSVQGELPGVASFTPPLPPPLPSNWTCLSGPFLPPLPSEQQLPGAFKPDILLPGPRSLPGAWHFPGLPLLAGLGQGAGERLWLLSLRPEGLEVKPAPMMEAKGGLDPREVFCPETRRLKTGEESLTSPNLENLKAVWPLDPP
In short: as §1

[13] = target: T8, ETS2 (Homo sapiens, UniProt P15036 1-469); conditions: protein: recombinant; tags: N-terminal GST; dsDNA, one strand shown
T8 sequence: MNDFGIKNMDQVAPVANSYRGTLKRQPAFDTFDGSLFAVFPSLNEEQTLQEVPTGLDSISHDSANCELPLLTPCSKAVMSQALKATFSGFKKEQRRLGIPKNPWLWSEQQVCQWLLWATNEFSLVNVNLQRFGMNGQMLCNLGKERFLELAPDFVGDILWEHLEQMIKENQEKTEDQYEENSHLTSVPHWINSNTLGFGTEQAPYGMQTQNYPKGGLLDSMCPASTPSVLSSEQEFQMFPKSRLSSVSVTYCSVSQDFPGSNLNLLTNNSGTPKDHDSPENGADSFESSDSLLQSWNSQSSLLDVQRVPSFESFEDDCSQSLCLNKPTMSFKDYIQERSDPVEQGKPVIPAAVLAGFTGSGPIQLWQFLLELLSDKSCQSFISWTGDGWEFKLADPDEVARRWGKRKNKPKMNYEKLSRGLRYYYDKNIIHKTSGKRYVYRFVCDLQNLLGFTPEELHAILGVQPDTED
In short: as §1

[14] = target: T9, SPDEF (Homo sapiens, UniProt O95238 1-335); conditions: protein: recombinant; tags: N-terminal GST; dsDNA, one strand shown
T9 sequence: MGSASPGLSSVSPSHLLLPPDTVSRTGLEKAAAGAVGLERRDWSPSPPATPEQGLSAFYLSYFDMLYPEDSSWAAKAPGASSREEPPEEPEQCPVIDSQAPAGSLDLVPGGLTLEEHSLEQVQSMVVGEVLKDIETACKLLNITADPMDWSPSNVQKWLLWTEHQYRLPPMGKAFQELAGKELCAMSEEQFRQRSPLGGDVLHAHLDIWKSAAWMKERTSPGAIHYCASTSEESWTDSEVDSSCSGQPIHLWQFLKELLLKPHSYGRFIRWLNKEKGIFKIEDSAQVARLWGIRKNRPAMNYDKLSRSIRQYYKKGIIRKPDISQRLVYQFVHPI
In short: as §1

[15] = target: T10, ETV7 (Homo sapiens, UniProt Q9Y603 1-341); conditions: protein: recombinant; tags: N-terminal GST; dsDNA, one strand shown
T10 sequence: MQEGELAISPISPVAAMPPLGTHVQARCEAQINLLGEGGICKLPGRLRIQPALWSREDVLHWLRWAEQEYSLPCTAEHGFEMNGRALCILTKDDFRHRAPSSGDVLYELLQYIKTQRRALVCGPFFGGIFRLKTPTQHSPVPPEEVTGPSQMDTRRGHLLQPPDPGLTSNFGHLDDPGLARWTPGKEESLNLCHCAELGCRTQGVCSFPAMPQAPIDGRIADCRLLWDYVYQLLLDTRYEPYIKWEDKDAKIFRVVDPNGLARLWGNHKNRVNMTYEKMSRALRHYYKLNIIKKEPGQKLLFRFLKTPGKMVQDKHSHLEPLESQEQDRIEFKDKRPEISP
In short: as §1

[16] = target: T11, ELF5 (Homo sapiens, UniProt Q9UKW6-2 1-255); conditions: protein: recombinant; tags: N-terminal GST; dsDNA, one strand shown
T11 sequence: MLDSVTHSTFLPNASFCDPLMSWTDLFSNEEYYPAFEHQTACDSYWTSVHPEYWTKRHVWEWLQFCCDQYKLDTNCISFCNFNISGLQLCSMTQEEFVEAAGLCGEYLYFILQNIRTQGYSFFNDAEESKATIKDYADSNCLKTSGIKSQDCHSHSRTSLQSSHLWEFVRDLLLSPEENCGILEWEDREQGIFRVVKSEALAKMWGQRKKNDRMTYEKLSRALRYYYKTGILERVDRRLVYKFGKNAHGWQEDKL
In short: as §1

[17] = target: T12, ETV3 (Homo sapiens, UniProt P41162-2 1-143); conditions: protein: recombinant; tags: N-terminal GST; dsDNA, one strand shown
T12 sequence: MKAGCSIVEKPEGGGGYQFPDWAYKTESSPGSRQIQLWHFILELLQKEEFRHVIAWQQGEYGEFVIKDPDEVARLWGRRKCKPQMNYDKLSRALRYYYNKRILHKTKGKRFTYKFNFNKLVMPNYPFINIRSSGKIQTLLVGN
In short: as §1

[18] = target: ETV6 (Homo sapiens, UniProt P41212 1-452); conditions: protein: recombinant; tags: N-terminal GST; dsDNA, one strand shown
In short: as §1

ETV1, sequence (P50549 whole entry): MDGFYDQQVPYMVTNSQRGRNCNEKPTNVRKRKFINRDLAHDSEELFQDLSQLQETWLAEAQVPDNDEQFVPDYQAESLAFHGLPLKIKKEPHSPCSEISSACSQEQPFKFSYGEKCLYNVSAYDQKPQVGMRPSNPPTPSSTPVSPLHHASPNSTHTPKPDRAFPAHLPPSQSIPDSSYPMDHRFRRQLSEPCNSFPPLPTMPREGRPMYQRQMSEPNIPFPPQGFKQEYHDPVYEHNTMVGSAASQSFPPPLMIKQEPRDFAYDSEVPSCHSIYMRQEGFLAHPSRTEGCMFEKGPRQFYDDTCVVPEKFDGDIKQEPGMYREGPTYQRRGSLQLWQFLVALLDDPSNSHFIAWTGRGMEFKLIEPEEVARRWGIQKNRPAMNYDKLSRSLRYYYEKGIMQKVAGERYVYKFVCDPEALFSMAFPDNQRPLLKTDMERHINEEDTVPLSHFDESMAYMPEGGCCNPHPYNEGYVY
HSF1, sequence (Q00613 whole entry): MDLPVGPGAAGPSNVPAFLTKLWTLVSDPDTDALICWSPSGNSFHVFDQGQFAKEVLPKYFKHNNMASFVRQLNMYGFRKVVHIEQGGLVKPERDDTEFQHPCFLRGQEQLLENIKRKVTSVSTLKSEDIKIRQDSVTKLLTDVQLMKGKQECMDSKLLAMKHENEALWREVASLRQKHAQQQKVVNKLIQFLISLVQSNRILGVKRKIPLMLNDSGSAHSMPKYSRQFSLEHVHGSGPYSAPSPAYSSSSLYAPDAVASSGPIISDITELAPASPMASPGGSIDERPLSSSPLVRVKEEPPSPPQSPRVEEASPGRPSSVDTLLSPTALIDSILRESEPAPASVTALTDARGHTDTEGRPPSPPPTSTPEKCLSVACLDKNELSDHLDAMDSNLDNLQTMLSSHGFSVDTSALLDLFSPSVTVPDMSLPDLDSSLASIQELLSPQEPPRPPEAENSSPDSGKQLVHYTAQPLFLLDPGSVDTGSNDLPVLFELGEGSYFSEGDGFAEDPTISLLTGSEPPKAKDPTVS
ETV6, sequence (P41212 whole entry): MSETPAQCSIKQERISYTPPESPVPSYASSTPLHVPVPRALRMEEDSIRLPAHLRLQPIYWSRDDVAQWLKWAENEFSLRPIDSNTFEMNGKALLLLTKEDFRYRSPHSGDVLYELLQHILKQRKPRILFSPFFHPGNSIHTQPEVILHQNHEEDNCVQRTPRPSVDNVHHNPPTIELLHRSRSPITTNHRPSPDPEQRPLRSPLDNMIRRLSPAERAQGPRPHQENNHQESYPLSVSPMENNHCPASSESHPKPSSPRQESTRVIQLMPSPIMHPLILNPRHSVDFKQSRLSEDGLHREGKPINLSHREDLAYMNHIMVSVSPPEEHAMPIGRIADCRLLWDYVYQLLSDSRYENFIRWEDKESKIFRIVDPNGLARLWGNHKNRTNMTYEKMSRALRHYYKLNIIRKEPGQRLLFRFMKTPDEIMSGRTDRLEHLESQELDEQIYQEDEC
ETV5, sequence (P41161 whole entry): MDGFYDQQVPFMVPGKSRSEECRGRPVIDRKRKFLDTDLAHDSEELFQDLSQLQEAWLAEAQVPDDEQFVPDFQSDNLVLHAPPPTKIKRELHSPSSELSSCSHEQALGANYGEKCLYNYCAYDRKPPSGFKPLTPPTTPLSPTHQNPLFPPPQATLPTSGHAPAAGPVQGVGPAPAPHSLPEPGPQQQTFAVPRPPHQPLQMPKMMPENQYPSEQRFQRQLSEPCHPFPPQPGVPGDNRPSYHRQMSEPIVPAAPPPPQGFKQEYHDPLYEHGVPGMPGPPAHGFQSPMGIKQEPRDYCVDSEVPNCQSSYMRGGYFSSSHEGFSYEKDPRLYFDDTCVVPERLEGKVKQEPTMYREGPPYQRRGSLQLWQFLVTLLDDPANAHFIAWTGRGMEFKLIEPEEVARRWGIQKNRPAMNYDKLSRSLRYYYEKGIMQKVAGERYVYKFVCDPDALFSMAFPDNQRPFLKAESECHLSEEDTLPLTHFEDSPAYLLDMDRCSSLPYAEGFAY
ELF4, sequence (Q99607 whole entry): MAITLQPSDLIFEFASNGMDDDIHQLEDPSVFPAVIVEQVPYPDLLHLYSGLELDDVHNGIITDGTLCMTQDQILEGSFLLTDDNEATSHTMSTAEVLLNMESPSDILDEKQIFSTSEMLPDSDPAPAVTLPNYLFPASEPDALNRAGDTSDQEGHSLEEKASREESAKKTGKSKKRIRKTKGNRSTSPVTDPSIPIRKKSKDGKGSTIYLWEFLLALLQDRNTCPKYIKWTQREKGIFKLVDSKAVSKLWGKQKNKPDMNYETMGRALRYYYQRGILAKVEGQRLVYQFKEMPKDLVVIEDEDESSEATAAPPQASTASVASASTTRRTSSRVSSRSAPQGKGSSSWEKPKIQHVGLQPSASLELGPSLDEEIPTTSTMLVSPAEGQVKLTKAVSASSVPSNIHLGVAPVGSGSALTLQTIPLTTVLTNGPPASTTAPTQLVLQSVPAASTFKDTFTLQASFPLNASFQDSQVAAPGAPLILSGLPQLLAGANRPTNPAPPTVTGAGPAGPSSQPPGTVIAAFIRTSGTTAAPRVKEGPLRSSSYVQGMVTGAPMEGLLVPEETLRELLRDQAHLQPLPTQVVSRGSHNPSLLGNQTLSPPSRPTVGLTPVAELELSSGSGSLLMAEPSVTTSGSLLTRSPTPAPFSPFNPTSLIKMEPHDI
CRX, sequence (O43186 whole entry): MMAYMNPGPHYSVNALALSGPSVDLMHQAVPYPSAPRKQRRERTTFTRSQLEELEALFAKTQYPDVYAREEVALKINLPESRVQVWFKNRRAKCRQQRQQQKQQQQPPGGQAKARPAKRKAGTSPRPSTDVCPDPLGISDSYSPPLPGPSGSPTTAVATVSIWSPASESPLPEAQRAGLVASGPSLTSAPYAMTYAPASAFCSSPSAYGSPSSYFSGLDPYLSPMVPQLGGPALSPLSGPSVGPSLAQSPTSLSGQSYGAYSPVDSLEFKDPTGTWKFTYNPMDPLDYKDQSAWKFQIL

Sequence | binding signal [1] | binding signal [2] | binding signal [3] | binding signal [4] | binding signal [5] | binding signal [6] | binding signal [7] | binding signal [8] | binding signal [9] | binding signal [10] | binding signal [11] | binding signal [12] | binding signal [13] | binding signal [14] | binding signal [15] | binding signal [16] | binding signal [17] | binding signal [18]
GCCTAC | 1.2 fold enrichment (6-mer frequency, TF over GST control) | 1.16 fold enrichment (6-mer frequency, TF over GST control) | 1.01 fold enrichment (6-mer frequency, TF over GST control) | 1.37 fold enrichment (6-mer frequency, TF over GST control) | 1.26 fold enrichment (6-mer frequency, TF over GST control) | 1.38 fold enrichment (6-mer frequency, TF over GST control) | 1.16 fold enrichment (6-mer frequency, TF over GST control) | 1.1 fold enrichment (6-mer frequency, TF over GST control) | 1.12 fold enrichment (6-mer frequency, TF over GST control) | 1.2 fold enrichment (6-mer frequency, TF over GST control) | 1.12 fold enrichment (6-mer frequency, TF over GST control) | 1.29 fold enrichment (6-mer frequency, TF over GST control) | 1.23 fold enrichment (6-mer frequency, TF over GST control) | 1.12 fold enrichment (6-mer frequency, TF over GST control) | 1.08 fold enrichment (6-mer frequency, TF over GST control) | 1.17 fold enrichment (6-mer frequency, TF over GST control) | 1.3 fold enrichment (6-mer frequency, TF over GST control) | 1.19 fold enrichment (6-mer frequency, TF over GST control)
TGTTCC | 1.69 fold enrichment (6-mer frequency, TF over GST control) | 1.71 fold enrichment (6-mer frequency, TF over GST control) | 1.85 fold enrichment (6-mer frequency, TF over GST control) | 2 fold enrichment (6-mer frequency, TF over GST control) | 1.64 fold enrichment (6-mer frequency, TF over GST control) | 1.49 fold enrichment (6-mer frequency, TF over GST control) | 1.78 fold enrichment (6-mer frequency, TF over GST control) | 1.6 fold enrichment (6-mer frequency, TF over GST control) | 1.21 fold enrichment (6-mer frequency, TF over GST control) | 1.86 fold enrichment (6-mer frequency, TF over GST control) | 1.75 fold enrichment (6-mer frequency, TF over GST control) | 1.62 fold enrichment (6-mer frequency, TF over GST control) | 1.75 fold enrichment (6-mer frequency, TF over GST control) | 2.03 fold enrichment (6-mer frequency, TF over GST control) | 1.68 fold enrichment (6-mer frequency, TF over GST control) | 2.3 fold enrichment (6-mer frequency, TF over GST control) | 1.85 fold enrichment (6-mer frequency, TF over GST control) | 1.69 fold enrichment (6-mer frequency, TF over GST control)
